Most compounds without a hit are left out; they make up all but 4.6% or so of the library.
FAS TE block = inhibitors of human fatty acid synthase thioesterase domain; P49327; recombinant FAS-TE, OMFH fluorogenic substrate, fluorescence endpoint; inhibition, % at 15 µM; actives 0.67% (n = 360,000); AID 602261;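 active = compounds whose normalised, plate-corrected inhibition of enzyme fluorescence in the single-dose primary screen is 50% or more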;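 also: 0% = DMSO with enzyme and 100% = substrate without enzyme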
ADAM10 inh = ADAM10 inhibition, QFRET primary screen | inhibition, % at 7 µM | AID 720582 | O14672 | actives 0.62% (n = 370,000) | recombinant ADAM10, EDANS/DABCYL FRET peptide cleavage, 3 h;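 active = inhibition above a per-campaign cutoff equal to the mean of compounds falling between control-based bounds plus 3 SD, cut at about 20% in these data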;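 also: 0% = DMSO wells while the 100% control is not disclosed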
proKLK7 act = proKLK7 (human) activation, primary screen. activation, % at 7 µM. actives 0.9% (n = 370,000). P49862. AID 652039. purified proKLK7, EDANS-DABCYL substrate fluorescence; 100% is mature enzyme control, 0% vehicle;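 active = activation above the mean of all tested compounds plus 3 SD, computed per campaign excluding outliers beyond control limits, cut at about 13% in these data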
NR3A LBD binder = NR3A (human) ligand-binding domain modulation | Tm shift relative to glycine control, % at 25 µM | NR3A LBD differential scanning fluorimetry, Tm shift; 0% = protein alone, 100% = glycine-bound protein | actives 2.5% (n = 340,000);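 active = melting temperature shift of at least 10% of the positive control shift, at one fixed dose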
ADAM17 inh = inhibitors of human ADAM17 | P78536 | recombinant ADAM17, EDANS/DABCYL FRET peptide cleavage | inhibition, % at 6.95 µM | actives 0.83% (n = 370,000) | AID 720648;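 active = inhibition above the mean of compounds lying between control limits plus 3 SD, set per campaign, cut at about 8.5% in these data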;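 also: 0% = DMSO-only wells as the low control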
ADAM10 counter = ADAM10 inhibition, counter-screen for ADAM17 exosite hits | shares compounds with ADAM17 inh | recombinant ADAM10, EDANS/DABCYL FRET peptide cleavage, 3 h | inhibition, % at 6.95 µM | actives 47% (n = 2,900);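 active = mean inhibition over the triplicate runs exceeds the activity threshold set in the earlier primary screen, cut at about 20% in these data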;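 also: 0% = DMSO wells and 100% = marimastat wells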
ADAM17 confirm = human ADAM17 inhibition, confirmation; shares compounds with ADAM17 inh; recombinant ADAM17, EDANS/DABCYL QFRET peptide cleavage; inhibition, % at 6.95 µM; actives 65% (n = 2,900);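 active = mean inhibition across replicates above the hit cutoff set in the primary screen, cut at about 8.5% in these data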;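 also: 0% = DMSO wells and 100% = marimastat wells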
Active calls of the source: *; i = inactive; x = no result shown.

SMILES	FAS TE block	ADAM10 inh	proKLK7 act	NR3A LBD binder	ADAM17 inh	ADAM10 counter	ADAM17 confirm
COC(=O)[C@]12C[C@H](CC(=O)NCc3ccc(C)o3)C(=O)N(Cc3cccc4ccccc34)C1=C[C@H](C(C)C)O[C@@H]2C1CC1	x	18.6	-0.1	x	11.1*	9.3	8.9*
CN(C)S(=O)(=O)c1ccc(NC(=O)COC(=O)CC2CC3CCC2C3)cc1 (stereo not given)	39.9	13.5	1.2	-6.7	8.6*	20.1*	13.5*
COc1ccc(CNc2nc3ccccc3s2)cc1OC	0.6	0.5	-0.1	0.3	-0.1	x	x
OCC[C@@H]1C[C@H](O)[C@@H](O)[C@@]2(OCCc3cc(C(F)(F)F)ccc32)O1	x	-15.1	0.5	x	-4.0	x	x
O=C1NC(Cc2ccccc2)c2nc3ccc(Cl)cc3c(=O)n2-c2ccc(Cl)cc21 (stereo not given)	x	-28.0	-0.9	x	-6.5	x	x
COc1cc(/C=C/C(=O)OCC(=O)c2c[nH]c3ccccc23)ccc1OC(F)F	-1.2	12.9	0.2	28.6*	9.4*	21.3*	17.9*
O=C(CN1CCN(Cc2ccccc2Cl)CC1)N=Nc1c(O)[nH]c2ccccc12	-6.0	10.1	0.5	-1.2	2.0	x	x
S=C(NCc1ccccc1)Nc1ccc(Cl)cc1	8.3	3.3	0.8	-1.6	0.3	x	x
CC1=CC(C)(C)N2C(=O)C3(SCC(=O)N3c3ccc(F)cc3)c3cc(C)cc1c32 (stereo not given)	-104.3	7.1	-0.2	-1.6	9.5*	21.3*	12.5*
COc1ccc(S(=O)(=O)N(C)C[C@H]2Oc3c(NC(=O)Nc4ccccc4)cccc3C(=O)N([C@H](C)CO)C[C@@H]2C)cc1	13.2	8.8	0.3	-9.6	-0.5	x	x
Cc1ccccc1Cn1cc(COC(=O)NCCc2c[nH]c3ccccc23)nn1	x	2.8	-0.1	x	-0.9	x	x
O=C(CSc1nnc(-c2cccs2)n1Cc1ccco1)Nc1ccc(OCc2ccccc2)cc1	x	16.8	0.6	x	9.4*	23.2*	12.0*
O=C(NC1CCCCCCC1)c1c(O)c2ccccc2[nH]c1=O	-6.8	3.4	-0.1	0.5	9.4*	-5.5	1.4
CCCCN(CC)C(=O)c1cc2c(=O)n3cccc(C)c3nc2s1	7.9	i	3.6	-1.2	-344.1	x	x
CCOc1ccc(NC(=O)CN(C)C(=O)c2cn(-c3ccc(C)cc3)nc2-c2cccc(OC)c2)cc1OCC	34.5	9.3	0.2	3.2	14.5*	34.3*	18.3*
O=C(Nc1ccc2ncccc2c1)c1cc(-c2ccc(Cl)cc2)nc2ccccc12	x	-1.7	0.4	x	-4.6	x	x
CCOC(=O)c1ccc(NC(=S)NCc2ccc(F)cc2)cc1	13.5	18.2	0.5	6.6	12.1*	13.7	10.2*
Cc1ccc(CN2CCCCC(NC(=O)C(C)(C)C)C2=O)cc1 (stereo not given)	x	-2.0	-0.4	x	-2.1	x	x
Cc1csc(-c2cnn(-c3ccccc3)c2NC(=O)c2ccc(C(F)(F)F)cc2)n1	11.5	12.6	-0.2	-6.4	9.3*	17.8	11.2*
Cc1ccc2nc3n(c(=O)c2c1)-c1ccc(Cl)cc1C(=O)NC3Cc1ccccc1 (stereo not given)	x	1.8	-0.8	x	10.8*	-9.2	-0.7
Cc1ccc(S(=O)(=O)N(CCc2ccccc2)CC(=O)N2CCOCC2)cc1	x	-2.0	-0.8	x	-3.4	x	x
CC(=O)c1cccc(NC(=O)COC(=O)CCC(=O)c2ccc(F)cc2)c1	0.8	-2.6	0.6	-2.4	8.9*	-0.3	3.9
COC[C@H]1CCCN1c1cccc2c1S(=O)(=O)N1CC[C@@H](C1)O2	x	0.7	0.0	x	-6.8	x	x
CCOc1ccc(S(=O)(=O)Nc2ccc(F)cc2)c(C)c1C	15.8	17.6	-0.2	-15.5	9.5*	16.7	12.0*
COC(=O)[C@]12C[C@H](CC(=O)NCCCN3CCCC3=O)C(=O)N(Cc3ccccc3)C1=C[C@H](C(C)C)O[C@@H]2C1CC1	x	-9.6	0.0	x	-3.2	x	x
SMILES	FAS TE block	ADAM10 inh	proKLK7 act	NR3A LBD binder	ADAM17 inh	ADAM10 counter	ADAM17 confirm
Cc1ccc(S(=O)(=O)c2cc3c(=O)n4cccc(C)c4nc3n(C3CCCCC3)c2=N)cc1	7.0	x	x	-0.9	x	x	x
Cc1ccc(NC(=O)OCCN(C)C(=O)Nc2ccc(C)cc2C)c(C)c1	x	-12.4	-0.4	x	-5.7	x	x
COc1ccc(NC(=O)O/N=C/c2ccc(Br)cc2)cc1	15.3	12.8	-0.1	34.1*	10.1*	-0.8	0.7
COc1cc(CNC(=O)c2cccc(COc3ccc(Cl)cc3)c2)cc(OC)c1	29.3	16.5	-0.1	-3.8	8.7*	24.4*	11.2*
S=C(NCc1ccccc1)NCc1cccc(CNC(=S)NCc2ccccc2)c1	21.4	13.3	-0.2	19.9*	9.3*	21.7*	14.1*
CCCc1cc(C(=O)N2CCN(c3ccc(C(F)(F)F)cn3)CC2)sc1C	28.0	15.8	1.4	-2.3	12.4*	21.1*	13.6*
O=C(CSc1ncn[nH]1)Nc1ccc2c(c1)CCC2	-35.3	11.2	0.3	0.7	8.8*	10.2	3.9
O=S(=O)(c1cccc(Cl)c1)N1CCN(S(=O)(=O)c2ccc3c(c2)OCCO3)CC1	-1.8	12.2	-0.3	1.4	10.3*	6.5	6.2
O=[N+]([O-])c1ccc(O)c(/C=N/n2cnnc2)c1	-4.1	15.1	0.2	3.5	9.2*	11.1	4.5
C=CCCN1[C@@H](Cc2ccccc2)COc2ccccc2S1(=O)=O	x	-3.9	0.2	x	2.3	x	x
O=c1[nH]c(=O)c2cc([N+](=O)[O-])cc([N+](=O)[O-])c2[nH]1	2.2	12.5	-0.1	0.7	4.2	x	x
COc1ccc(C(=O)Nc2ccc(Cc3ccncc3)cc2)cc1Br	30.9	5.2	-0.2	-11.1	4.4	x	x
O=C1C(Cc2ccccc2)NC(=S)N1c1ccccc1 (stereo not given)	-3.4	13.3	-0.9	0.3	10.1*	-1.9	1.8
O=S(Cc1ccc(Br)cc1)Cc1nnc(SCc2ccc(Cl)cc2)n1-c1ccccc1 (stereo not given)	38.9	18.3	0.1	-9.7	8.6*	27.2*	14.8*
O=C(CCC(=O)OCC(=O)c1ccccc1)Nc1cccc2cccnc12	-6.1	18.2	0.4	1.4	8.7*	0.1	0.6
Cc1nc2ccc(S(=O)(=O)NCC(=O)NCc3ccc4c(c3)OCO4)cc2s1	-5.0	3.6	-0.5	0.5	11.0*	18.3	14.5*
Cc1ccccc1Nc1nc(N)nc(CSc2nc3ccccc3s2)n1	10.0	10.2	0.4	-15.6	3.1	x	x
CCNC(=O)C/C(C)=N/NC(=O)C1CCCCC1	-7.1	7.3	-0.2	-0.4	8.9*	-2.7	-0.2
COC(=O)[C@]12C[C@H](CC(=O)NCC34CC5CC(CC(C5)C3)C4)C(=O)N(Cc3ccco3)C1=C[C@H](C(C)(C)C)O[C@@H]2C	x	15.1	0.6	x	4.1	x	x

Screens deposited in PubChem by several laboratories.
